Source: PubChem BioAssay
Active and inactive are the calls of the source.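 Rule for the calls, unless noted: active = inhibition at or above 50% at 10 µM; inactive = inhibition below 50%.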

What was measured:
[1] = inhibitors of TNFa-induced NFkB p65 translocation, primary screen, imaging, HUVEC, MLSMR starter and 10KST1 sets (AID 438;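 active = inhibition above 20% together with a positive visual image hit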;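 note: compound added about 3h40 before a 20 min TNFalpha stimulation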;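 for inhibition: signal is the nuclear over cytoplasmic p65 intensity ratio per well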); details: HUVEC TNFa-induced p65 nuclear translocation; cell count: measured here: nuclei count (cytotoxicity indicator), at 2.08 µM; inhibition: at 2 µM, stronger effect = higher value, 0% TNFa-plus-vehicle, 100% no-TNFa wells
[2] = reduction of polyQ htt aggregates in cells – imaging, exon1htt(103Q)mCFP cells, high-content imaging, primary screen (AID 483;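 active = visual image review flags a hit and inhibition of aggregation exceeds 20%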;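 note: compound exposure lasted 3 days before fixation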;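 for nuclei count: percent of the per-plate median nuclei count of sample wells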); details: exon1htt(103Q)mCFP cell line, aggregate imaging, at 2 µM; inhibition of aggregation: stronger effect = higher value; nuclei count: measured here: cell count, toxicity
[3] = endothelial E-selectin expression blockers – imaging, HUVEC, immunofluorescence, MLSMR starter and 10KST1 sets, primary screen (AID 487;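 active = visually confirmed hit in the image check and inhibition above 20%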;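 for inhibition: signal is fraction of cell area covered by stained E-selectin grains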;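 for nuclei count: 100% = median nuclei count of all wells on the same plate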); details: HUVEC TNFalpha-induced E-selectin immunofluorescence imaging, at 2 µM; inhibition: stronger effect = higher value; nuclei count: measured here: cell number, toxicity
[4] = biological target: Voltage-gated potassium channel subunit beta-2 (Rattus norvegicus) (UniProt P62483); test: inhibitors of rat Kvbeta2 reductase activity – biochemical, NADPH fluorescence, primary screen (AID 622;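 active = fluorescence slope higher than the sample average by over 3 SD, cut at about -0.22 in these data, passing the limit was not always enough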;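 note: slope of raw intensity against log time taken from 70 to 1610 s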); details: recombinant KvBeta, 4-cyanobenzaldehyde reduction, at 10 µM, stronger effect = higher value
Chain of Voltage-gated potassium channel subunit beta-2 (Rattus norvegicus) (P62483 whole entry, looked up): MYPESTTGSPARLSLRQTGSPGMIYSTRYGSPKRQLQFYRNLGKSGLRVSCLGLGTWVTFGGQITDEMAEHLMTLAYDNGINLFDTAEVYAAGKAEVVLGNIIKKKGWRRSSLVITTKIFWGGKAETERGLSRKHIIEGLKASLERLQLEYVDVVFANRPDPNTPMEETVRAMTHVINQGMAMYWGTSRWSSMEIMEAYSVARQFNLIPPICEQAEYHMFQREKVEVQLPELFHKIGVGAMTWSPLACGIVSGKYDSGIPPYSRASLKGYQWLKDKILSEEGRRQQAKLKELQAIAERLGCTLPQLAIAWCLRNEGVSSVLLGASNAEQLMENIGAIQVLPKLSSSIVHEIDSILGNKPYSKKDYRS

[5] = biological target: Voltage-gated potassium channel subunit beta-2 (Rattus norvegicus) (UniProt P62483); test: enhancers of rat Kvbeta2 NADPH turnover – biochemical, NADPH fluorescence, primary screen (AID 623;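 active = NADPH fluorescence slope more negative than the mean of all samples by about 3 SD, 99.7% confidence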;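 note: fluorescence intensity change per second fitted from 20 to 320 s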); details: Recombinant KvBeta, NADPH fluorescence decrease slope, 10 min; at 10 µM; stronger effect = lower value
[6] = biological target: Alpha-2C adrenergic receptor (Homo sapiens) (UniProt P18825); test: compounds altering alpha2C-coupled GIRK flux – cell-based, HEK293 alpha2C/GIRK1/2, thallium flux, primary screen (AID 624;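 active = fluorescence slope after compound addition differing from the mean of all screened samples at 99.7% confidence, in either direction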;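 note: slope of fluorescence ratio to pre-addition baseline per second over 15 to 24 s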); details: thallium flux BTC fluorescence, at 10 µM, actives lie on both sides
Chain of Alpha-2C adrenergic receptor (Homo sapiens) (P18825 whole entry, looked up): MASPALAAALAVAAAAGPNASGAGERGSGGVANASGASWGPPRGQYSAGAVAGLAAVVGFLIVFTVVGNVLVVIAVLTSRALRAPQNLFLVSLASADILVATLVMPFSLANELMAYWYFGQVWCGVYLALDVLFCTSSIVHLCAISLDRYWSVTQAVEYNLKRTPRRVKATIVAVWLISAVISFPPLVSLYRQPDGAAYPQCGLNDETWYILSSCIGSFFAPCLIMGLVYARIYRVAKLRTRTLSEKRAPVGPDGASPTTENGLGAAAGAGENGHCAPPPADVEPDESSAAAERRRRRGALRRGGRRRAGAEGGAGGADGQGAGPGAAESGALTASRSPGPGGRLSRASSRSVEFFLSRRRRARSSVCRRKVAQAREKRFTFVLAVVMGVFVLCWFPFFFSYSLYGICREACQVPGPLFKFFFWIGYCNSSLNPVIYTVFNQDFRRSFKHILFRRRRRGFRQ

[7] = blockers of RIG-like receptor reporter activation – cell-based, Sendai virus stimulus, luciferase, 10K MLSCN set, TLR/RLR signaling modifier project, primary screen (AID 602276); details: HEK293 RL24 IRF3 luciferase reporter, at 10 µM, stronger effect = higher value;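 note: firefly luciferase from ISG56 promoter only with Renilla not read in this screen; 0% = Sendai virus plus DMSO and 100% = medium plus DMSO without virus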
[8] = TLR3 IRF3 reporter activation blockers – cell-based, poly I:C stimulus, luciferase, 10K MLSCN set, primary screen (AID 602277;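 active = inhibition of the reporter signal at or above 50%; inactive = inhibition below 50%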); details: HEK293-TLR3 RL24 IRF3 luciferase reporter, at 10 µM, stronger effect = higher value

Row | SMILES | cell count [1] | inhibition [1] | inhibition of aggregation [2] | nuclei count [2] [%] | inhibition [3] | nuclei count [3] [%] | fluorescence slope [4] | NADPH fluorescence slope [5] | slope [6] | inhibition [7] | inhibition [8]
1 | CCCCCCNC(=O)c1c(N)n(/N=C/c2ccco2)c2nc3ccccc3nc12 | 602 | 11.2% (inactive) | -16.8% (inactive) | 79.6 | 26.4% (inactive) | 104 | -0.251 (inactive) | -6e-06 (inactive) | 0.00525 (inactive) | 11.1% (inactive) | 8.29% (inactive)
2 | O=C(c1ccc(=O)[nH]c1)N(Cc1ccco1)C1(C(=O)NC2CCCC2)CCCCC1 | 296 | -7.1% (inactive) | 42.7% (active) | 85.1 | -73.8% (inactive) | 104 | -0.529 (inactive) | -8.3e-05 (inactive) | 0.00538 (inactive) | -75.5% (inactive) | 96.9% (active)
3 | Cc1cc(C)n2c(SCC(=O)Nc3cc(C)on3)nnc2n1 | 335 | -14.1% (inactive) | 2.1% (inactive) | 71.2 | 3.6% (inactive) | 100 | -0.555 (inactive) | -2.2e-05 (inactive) | 0.00561 (inactive) | 11% (inactive) | 22.4% (inactive)
4 | O=C(CSc1nnnn1C1CCCC1)Nc1cccc(NC(=O)c2ccco2)c1 | 747 | -15.8% (inactive) | 21.9% (inactive) | 56.9 | -76.4% (inactive) | 132 | -0.329 (inactive) | 2.2e-05 (inactive) | 0.00506 (inactive) | 5.72% (inactive) | 9.32% (inactive)
5 | COCc1nnc(NC(=O)c2ccc(NC(C)=O)cc2)s1 | 684 | -12.6% (inactive) | -4.2% (inactive) | 95.9 | -22% (inactive) | 93.1 | -0.527 (inactive) | -3.7e-06 (inactive) | 0.00454 (inactive) | -5.57% (inactive) | -14.7% (inactive)
6 | COc1ccc(CCNC(=O)CSc2nnc(CNc3ccc(Cl)cc3)o2)cc1OC | 241 | -3.2% (inactive) | 33.1% (active) | 72.1 | 10.2% (inactive) | 63.5 | -0.594 (inactive) | -1.9e-05 (inactive) | 0.0062 (inactive) | 11.9% (inactive) | 19.4% (inactive)
7 | COc1ccc(S(=O)(=O)NCc2ccc3c(c2)OCO3)cc1C(=O)O | 379 | -4.7% (inactive) | -1.8% (inactive) | 120 | -41.3% (inactive) | 107 | -0.324 (inactive) | -8.9e-06 (inactive) | 0.00676 (inactive) | 9.22% (inactive) | 20.8% (inactive)
8 | Nc1ccc(-n2c(N)c(C(=O)NCc3ccc4c(c3)OCO4)c3nc4ccccc4nc32)cc1 | 334 | -17.4% (inactive) | 16.7% (inactive) | 93.9 | -16.4% (inactive) | 117 | -0.476 (inactive) | -3e-05 (inactive) | 0.00435 (inactive) | 20.1% (inactive) | 3.26% (inactive)
9 | COC(=O)c1oc2ccc(Br)cc2c1NC(C)=O | 644 | -0.8% (inactive) | 35.6% (active) | 90.2 | -28.5% (inactive) | 112 | -0.575 (inactive) | -3.5e-05 (inactive) | 0.00664 (inactive) | 16.9% (inactive) | 30.7% (inactive)
10 | CC(=O)N(c1ccc(Br)cc1)C1C=CS(=O)(=O)C1 (stereo not given) | 476 | 3.9% (inactive) | 25.9% (inactive) | 49.7 | -13.7% (inactive) | 102 | -0.551 (inactive) | -4.3e-05 (inactive) | 0.00701 (inactive) | 13.8% (inactive) | 30% (inactive)
11 | O=C1CCC(c2ccccc2)N1C(=O)c1cccnc1 (stereo not given) | 565 | -17.3% (inactive) | -4.3% (inactive) | 98 | -57.8% (inactive) | 111 | -0.512 (inactive) | -6.9e-05 (inactive) | 0.00593 (inactive) | -4.49% (inactive) | 9.24% (inactive)
12 | CC1(C)CN=C(N2CCN(c3ncnc4sc5c(c34)CCCC5)CC2)S1 | 395 | 4.1% (inactive) | -0.4% (inactive) | 80.5 | -28.7% (inactive) | 113 | -0.379 (inactive) | -4.9e-05 (inactive) | 0.0035 (inactive) | 6.95% (inactive) | 5.35% (inactive)
13 | CCOC(=O)c1cc2c(=O)n3ccccc3nc2n(CCCOC)c1=NC(=O)C(C)(C)C | 656 | 2.6% (inactive) | 39.3% (active) | 86.8 | -203% (inactive) | 95.3 | -0.348 (inactive) | 7.9e-06 (inactive) | 0.00456 (inactive) | 7.96% (inactive) | 16.3% (inactive)
14 | COC(=O)[C@H](CCSC)NC(=O)Nc1cc(C)ccc1C | 476 | -7.4% (inactive) | 7.6% (inactive) | 90.6 | -5.7% (inactive) | 86.5 | -0.616 (inactive) | -3.2e-05 (inactive) | 0.00712 (inactive) | 11.7% (inactive) | 31% (inactive)
15 | CCOc1ccc(C2CC(c3ccccc3C)n3nc(N)nc3N2)cc1 (stereo not given) | 515 | 5% (inactive) | 30.8% (inactive) | 91.1 | -43.7% (inactive) | 90.1 | -0.586 (inactive) | 1.8e-05 (inactive) | 0.00699 (inactive) | 10.4% (inactive) | 25% (inactive)
16 | CC1=C(C(N)=O)C(c2ccccn2)n2nc(-c3ccccc3Cl)nc2N1 (stereo not given) | 588 | -5.4% (inactive) | -14.7% (inactive) | 104 | -11.6% (inactive) | 111 | -0.553 (inactive) | -3.1e-05 (inactive) | 0.0061 (inactive) | -2.04% (inactive) | 17.2% (inactive)
17 | CC(=O)Nc1ccc(S(=O)(=O)N2CCN(C(=O)CCC3CCCC3)CC2)cc1 | 312 | -0.8% (inactive) | -12.8% (inactive) | 96.2 | -42.2% (inactive) | 129 | -0.581 (inactive) | 5.8e-05 (inactive) | 0.00522 (inactive) | 24.2% (inactive) | 10.7% (inactive)
18 | CCC(C)NC(=O)CS(=O)(=O)Cc1nc(-c2cccc(OC)c2)oc1C (stereo not given) | 638 | -1.3% (inactive) | -7.7% (inactive) | 99.2 | -44.8% (inactive) | 107 | -0.523 (inactive) | 2.7e-05 (inactive) | 0.00702 (inactive) | 9.35% (inactive) | 4.33% (inactive)
19 | CCOc1ccc(NC(=O)CN2CCN(CC(=O)c3ccc(OCC)cc3)CC2)cc1 | 418 | 2.1% (inactive) | -16% (inactive) | 110 | -73% (inactive) | 112 | -0.397 (inactive) | -5.5e-05 (inactive) | 0.00276 (inactive) | 10.7% (inactive) | 24.5% (inactive)
20 | COc1ccc(OC)c(-n2nnnc2SCC(=O)NCc2ccc3c(c2)OCO3)c1 | 324 | -12.5% (inactive) | -18.9% (inactive) | 101 | -26.8% (inactive) | 109 | -0.604 (inactive) | -1.7e-05 (inactive) | 0.00401 (inactive) | 18% (inactive) | -14.2% (inactive)
